Assay results from the supplement of paper PMC4100887.
Where a name gives a salt, the structure may show the parent alone. ± gives the standard deviation of the averaged measurements.

Key:
IMR-90 = test: relative cell viability (ATPlite) vs untreated control (fraction); higher = less toxic; conditions: 1 µM; 72 h
K562 [1] = test: as above; conditions: 1 µM; 72 h
K562 [2] = test: relative cell viability (ATPlite) vs untreated control, with imatinib (fraction); higher = less toxic; conditions: 1 µM; 72 h; imatinib 0.125 µM

Row | Compound | relative cell viability (IMR-90) | relative cell viability (K562 [1]) | relative cell viability (K562 [2])
1 | CCCOc1ccc(/C=C2/SC(=O)NC2=O)cc1 [PIM1/2 Kinase Inhibitor VI] | 0.916 ± 0.1 | 0.972 ± 0.031 | 0.802 ± 0.029
2 | Nc1ccc(-c2cccc3c(=O)cc(N4CCOCC4)oc23)cc1 | 0.822 ± 0.13 | 0.79 ± 0.094 | 0.627 ± 0.056
3 | Cc1cc(Nc2nc(-c3ccccc3)nc3ccccc23)n[nH]1 [GSK-3 Inhibitor XIII] | 1 ± 0.059 | 0.937 ± 0.041 | 0.711 ± 0.034
4 | O=[N+]([O-])c1ccc(-c2nc(-c3ccc(F)cc3)c(-c3ccncc3)[nH]2)cc1 | 1.05 ± 0.089 | 0.774 ± 0.031 | 0.693 ± 0.039
5 | O=C(O)c1ccc2c3c1cccc3c(=O)n1c3ccccc3nc21 | 0.961 ± 0.12 | 0.947 ± 0.051 | 0.811 ± 0.088
6 | CC(=O)O/N=C1/C(c2c(O)[nH]c3cc(Br)ccc23)=Nc2ccccc21 [GSK-3 Inhibitor X] | 0.903 ± 0.052 | 0.885 ± 0.08 | 0.76 ± 0.036
7 | CCN(CC)CCNC(=O)c1c(C)[nH]c(/C=C2\C(=O)Nc3ccc(Cl)cc32)c1C | 0.92 ± 0.082 | 0.909 ± 0.062 | 0.799 ± 0.052
8 | O=C(c1ccc(Nc2nccc(-c3cc4ccccc4s3)n2)cc1)N1CCC(N2CCCC2)CC1 [IKK Inhibitor VII] | 0.972 ± 0.066 | 0.773 ± 0.022 | 0.632 ± 0.031
9 | N#Cc1c(C2CCNCC2)cc(-c2c(O)cccc2OCC2CC2)nc1N [IKK-2 Inhibitor VIII] | 1.01 ± 0.12 | 0.871 ± 0.048 | 0.718 ± 0.021
10 | COc1ccc2nc3n[nH]c(C)c3c(NCCOCCO)c2c1 | 1 ± 0.077 | 1.02 ± 0.064 | 0.843 ± 0.066
11 | c1ccc(-c2n[nH]c3c2oc2ccccc23)cc1 | 0.943 ± 0.083 | 0.868 ± 0.038 | 0.732 ± 0.04
12 | CCCCn1c2ccc(O)cc2c2c3c(c(-c4ccccc4Cl)cc21)C(=O)NC3=O [Wee1 Inhibitor II] | 0.754 ± 0.44 | 0.876 ± 0.086 | 0.748 ± 0.1
13 | NCCNc1ncc(C(N)=O)c(Nc2cccc(C(F)(F)F)c2)n1 [Syk Inhibitor II] | 0.974 ± 0.079 | 0.949 ± 0.058 | 0.773 ± 0.048
14 | c1cc(-c2cnn3cc(-c4ccc(OCCN5CCCCC5)cc4)cnc23)ccn1 [AMPK Inhibitor, Compound C] | 0.86 ± 0.092 | 0.883 ± 0.072 | 0.834 ± 0.051
15 | CCCCCCCCCCCCCCCCn1cc[n+](Cc2ccccc2)c1C [eEF-2 Kinase Inhibitor, NH125] | 0.948 ± 0.11 | 0.506 ± 0.092 | 0.401 ± 0.1
16 | COc1ccc2c(c1)c1c3c(c4c5ccccc5n(C)c4c1n2CC(O)CN(C)C)C(=O)NC3=O (configuration not stated) [Gö 7874, Hydrochloride] | 0.87 ± 0.034 | 0.901 ± 0.025 | 0.775 ± 0.031
17 | NC(N)=NCCNS(=O)(=O)c1cccc2cnccc12 [HA 1004, Dihydrochloride] | 1.01 ± 0.1 | 0.851 ± 0.066 | 0.756 ± 0.015
18 | N#Cc1c(NC(=O)c2cccc3ccccc23)sc2c1CCCC2 [JNK Inhibitor IX] | 0.97 ± 0.044 | 0.143 ± 0.058 | 0.101 ± 0.04
19 | CN(C)CCCn1cc(C2=C(c3c[nH]c4ccccc34)C(=O)NC2=O)c2ccccc21 [Bisindolylmaleimide I] | 0.895 ± 0.12 | 0.169 ± 0.052 | 0.137 ± 0.042
20 | Fc1ccc(-c2nc3n(c2-c2ccncc2)CCS3)cc1 | 0.999 ± 0.12 | 0.845 ± 0.071 | 0.737 ± 0.058
21 | CCOc1nc(NC(=O)Cc2cc(OC)ccc2OC)cc(N)c1C#N [JNK Inhibitor VIII] | 0.992 ± 0.081 | 0.983 ± 0.035 | 0.769 ± 0.053
22 | O=c1c(O)c(-c2ccc(O)c(O)c2)oc2cc(O)c(O)c(O)c12 [Quercetagetin] | 0.88 ± 0.16 | 0.799 ± 0.086 | 0.64 ± 0.025
23 | Cc1cc2ncc(-c3ccccc3)nc2cc1C | 0.969 ± 0.069 | 0.836 ± 0.094 | 0.719 ± 0.05
24 | O=C(c1cc2cc(O)ccc2[nH]1)c1cc2cc(O)ccc2[nH]1 [Flt-3 Inhibitor II] | 1.04 ± 0.085 | 0.461 ± 0.026 | 0.418 ± 0.035
25 | O=C(Nc1cccc(Nc2nccc(Nc3cccc(C(F)(F)F)c3)n2)c1)C1CC1 [Aurora Kinase Inhibitor III] | 0.892 ± 0.074 | 0.892 ± 0.044 | 0.755 ± 0.05
26 | COc1cc(Nc2ncc3ccn(-c4cccc(CCC#N)c4)c3n2)cc(OC)c1OC [Keratinocyte Differentiation Inducer] | 1.02 ± 0.058 | 0.173 ± 0.21 | 0.459 ± 0.35
27 | O=C1C(=Cc2ccc(O)cc2)C2=Nc3ccccc3C2=C1C1=C2C(=Nc3ccccc32)C(=Cc2ccc(O)cc2)C1=O [Scytonemin, Lyngbya sp.] | 0.834 ± 0.054 | 0.986 ± 0.052 | 0.821 ± 0.089
28 | CCOC(=O)c1c(C)[nH]c(/C=C2\C(=O)Nc3ccccc32)c1C [VEGF Receptor 2 Kinase Inhibitor I] | 0.961 ± 0.063 | 0.996 ± 0.047 | 0.845 ± 0.075
29 | CCN(CC)C(=O)c1ccc(Nc2nc(OCC3CCCCC3)c3[nH]cnc3n2)cc1 [Cdk2 Inhibitor IV, NU6140] | 1.03 ± 0.076 | 0.775 ± 0.041 | 0.672 ± 0.031
